From PubChem BioAssay (Tox21) come the findings set out here.

The nature of test [1]: qHTS RealTime-Glo MT Cell Viability Assay in HEK293 cells - 0 hour (AID 1224880). Also: top concentration of the series differs between compounds; nearly all actives have a fitted effect of over 45% in size. A digest of the protocol:
(§1)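 Luminescence, which tracks viable cell number through reduction of the prosubstrate to a NanoLuc substrate, was read over continuous 37 C culture. Cells (600/well) were premixed with reagent and rested 5 h before 23 nL of compound in DMSO was pinned.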

The nature of test [2]: A CellTox Green Cytotoxicity Assay to monitor cytotoxicity in HEK293 cells - 32 hour (AID 1224881). Also: nearly all actives have a fitted effect of over 40% in size. A digest of the protocol:
(§2)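 Fluorescence from a DNA-binding dye excluded by viable cells was measured repeatedly in the same HEK293 wells (600 cells/well) during continuous compound exposure at 37 C. Each assay gives one read point: 0, 8, 16, 24, 32 or 40 h.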

The nature of test [3]: A CellTox Green Cytotoxicity Assay to monitor cytotoxicity in HepG2 cells - 0 hour (AID 1224882). Also: nearly all actives have a fitted effect of over 35% in size. In a few lines: (§3)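 Real-time cytotoxicity: fluorescence of a cell-impermeant cyanine dye binding DNA of dead HepG2 cells, measured repeatedly (0–40 h) during compound exposure at 37 C. Cells seeded 600/well with reagent, dosed after 5 h.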
Test [4] is described as follows: A CellTox Green Cytotoxicity Assay to monitor cytotoxicity in HepG2 cells - 32 hour (AID 1224883). Also: nearly all actives have a fitted effect of over 50% in size. In a few lines: as §3
Test [5] can be described thus: A CellTox Green Cytotoxicity Assay to monitor cytotoxicity in HEK293 cells - 8 hour (AID 1224884). Also: nearly all actives have a fitted effect of over 35% in size. A digest of the protocol: as §2
A short description of test [6]: qHTS RealTime-Glo MT Cell Viability Assay in HepG2 cells - 16 hour (AID 1224885). Also: nearly all actives have a fitted effect of over 50% in size. A digest of the protocol:
(§4)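 Cells + NanoLuc/prosubstrate dispensed (600 cells/well) → 5 h at 37 C/5% CO2 → compounds in DMSO transferred → 40 h incubation at 37 C, luminescence read at 0, 8, 16, 24, 32, 40 h.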

The nature of test [7]: qHTS RealTime-Glo MT Cell Viability Assay in HEK293 cells - 8 hour (AID 1224887). Also: top concentration of the series differs between compounds; nearly all actives have a fitted effect of over 50% in size. In a few lines: as §1
The nature of test [8]: A CellTox Green Cytotoxicity Assay to monitor cytotoxicity in HEK293 cells - 16 hour (AID 1224888). Also: nearly all actives have a fitted effect of over 35% in size. In a few lines:
as §2

Test [9] can be described thus: qHTS RealTime-Glo MT Cell Viability Assay in HepG2 cells - 0 hour (AID 1224889). Also: nearly all actives have a fitted effect of over 50% in size. In a few lines: as §4
Test [10] can be described thus: A CellTox Green Cytotoxicity Assay to monitor cytotoxicity in HepG2 cells - 8 hour (AID 1224890). Also: nearly all actives have a fitted effect of over 45% in size. A digest of the protocol:
as §3

Test [11] in a line: qHTS assay to identify small molecule antagonists of the estrogen receptor alpha (ER-alpha) signaling pathway using the BG1 cell line in the presence of 0.1 nM 17-beta-estradiol - cell viability counter screen (AID 1259241). Also: nearly all actives have a fitted effect of over 40% in size. In a few lines:
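Viability in VM7Luc4E2 cells after 22 hr compound exposure under 0.1 nM 17beta-estradiol stimulation, by CellTiter-Fluor.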

The nature of test [12]: qHTS assay to identify small molecule antagonists of the androgen receptor (AR) signaling pathway using the MDA cell line in the presence of 0.5 nM R1881 - cell viability counter screen (AID 1259242). Also: nearly all actives have a fitted effect of over 45% in size. In a few lines:
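Live-cell protease activity was measured by CellTiter-Fluor fluorescence after 30 min. Before that, MDA-kb2 MMTV-luciferase cells had 16 hr at 37C without CO2, exposed to test compounds and 0.5 nM R1881 final.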

Test [13] can be described thus: qHTS assay to identify small molecule HDAC inhibitors (AID 1259364). Also: nearly all actives have a fitted effect of over 45% in size. Also: potency is read from the fitted curve at half-maximal effect. In a few lines:
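Luminescence read after 30 min room-temperature HDAC-Glo incubation measures cellular class I/II HDAC activity. Compounds were applied for 2 hr at 37 C to HCT-116 wild-type cells seeded the day before.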

A short description of test [14]: qHTS assay to identify small molecule HDAC inhibitors - cell viability counter screen (AID 1259365). In a few lines: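 Cytotoxicity was gauged in wild-type HCT-116 cells after a brief 2hr treatment with DMSO-dissolved compounds at 37C and 5% CO2, using CellTiter-Glo luminescence developed for 30min at room temperature.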
Test [15] can be described thus: qHTS assay to identify small molecule agonists of the sonic hedgehog signaling (Shh) pathway - cell viability counter screen (AID 1259366). Also: nearly all actives have a fitted effect of over 50% in size. A digest of the protocol:
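Stable Gli1-Luc NIH/3T3 clone, 2,000 cells/well. Compound exposure 24hr at 37C. Read-out: CellTiter-Fluor fluorescence.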

Test [16] in a line: qHTS assay to identify small molecule antagonists of the sonic hedgehog signaling (Shh) pathway - cell viability counter screen (AID 1259367). Also: nearly all actives have a fitted effect of over 55% in size. A digest of the protocol: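 Fluorescence read-out (CellTiter-Fluor, 1 hr at 37C) taken after 23 hr compound treatment of 3T3 Gli1-Luc cells stimulated with conditioned medium. Cells were seeded at 2,000 per well and pre-incubated 4 hr.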

In test [17] the target is Estrogen receptor (Homo sapiens) (UniProt P03372). Description: qHTS assay to identify small molecule antagonists of the estrogen receptor alpha (ER-alpha) signaling pathway using the BG1 cell line in the presence of 0.1 nM 17-beta-estradiol (AID 1259244). Also: nearly all actives have a fitted effect of over 50% in size. A digest of the protocol:
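Luciferase luminescence (ONE-Glo, 30 min at room temperature) was read after 22 hr at 37C exposure to compounds plus 17beta-estradiol at 0.1 nM final. Cells were VM7Luc4E2 with endogenous ER-alpha and an ERE-driven luciferase, pre-cultured 5 days in hormone-depleted medium.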

Test [18] can be described thus: qHTS assay to identify small molecule phospholipidosis (PLD) inducers (AID 1259344; active = well fitted curve in the direction sought with a large enough effect; an effect the other way counts as inactive or inconclusive). A digest of the protocol: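 Read-out is LipidTOX Red fluorescence (ex 595/em 615) imaged in HepG2 cells after 24 h compound exposure at 37 C, with Hoechst nuclear counterstain (ex 352/em 461) allowing per-cell normalisation.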
Test [19] is described as follows: qHTS RealTime-Glo MT Cell Viability Assay in HEK293 cells - 24 hour (AID 1224886). In a few lines: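 Tox21 10K qHTS, HEK293, 600 cells/well, RealTime-Glo reagent co-dispensed with cells; 5 h preincubation, compound by pintool, 37 C, luminescence at 0–40 h.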

A number with no mark means an inactive call. Records with an inconclusive call do not appear. Calls of active or inactive are those of the source. Unless noted, calls follow the shape of the dose curve; as a rule, active = well fitted curve in the direction sought with a large enough effect in the repeat runs; inconclusive = weak or mixed curves; inactive = no such curve, though single readings can be large; an effect the other way counts as inactive or inconclusive.

Estrogen receptor (Homo sapiens), sequence (P03372 whole entry, looked up): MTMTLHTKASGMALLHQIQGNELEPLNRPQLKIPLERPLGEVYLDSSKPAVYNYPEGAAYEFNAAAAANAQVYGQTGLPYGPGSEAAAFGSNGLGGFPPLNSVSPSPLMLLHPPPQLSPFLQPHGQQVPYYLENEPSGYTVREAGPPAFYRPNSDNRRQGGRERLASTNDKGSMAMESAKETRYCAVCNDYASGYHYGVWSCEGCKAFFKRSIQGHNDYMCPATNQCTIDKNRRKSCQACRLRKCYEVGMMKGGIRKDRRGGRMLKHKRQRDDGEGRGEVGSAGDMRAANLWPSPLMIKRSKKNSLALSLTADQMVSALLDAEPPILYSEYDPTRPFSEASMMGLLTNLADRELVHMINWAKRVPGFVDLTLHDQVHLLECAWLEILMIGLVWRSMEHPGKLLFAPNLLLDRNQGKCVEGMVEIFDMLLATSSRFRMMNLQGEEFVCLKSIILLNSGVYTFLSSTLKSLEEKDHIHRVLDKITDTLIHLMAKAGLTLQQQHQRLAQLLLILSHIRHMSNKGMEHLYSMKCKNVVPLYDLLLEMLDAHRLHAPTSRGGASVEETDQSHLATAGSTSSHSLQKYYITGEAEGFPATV

Regarding `CC(C)NCC(O)c1ccc(NS(C)(=O)=O)cc1` (stereo not given), the Potency result in test [1], in [2], in test [3], in test [4], in test [5] and in test [6] was “inactive” each time. In addition, the Potency entry in test [7], in test [8], in test [9], in test [10], in test [12] and in [13] was “inactive” throughout. The Potency result in test [15] and in [16] was “inactive” throughout. The result in test [11] and in test [14] was inactive.
Take `N=C(N)c1ccc2cc(OC(=O)c3ccc(N=C(N)N)cc3)ccc2c1`: the Potency result in test [1], in test [2], in test [3], in test [4], in test [5] and in [6] was “inactive” in each case. The Potency result in test [8], in [9], in test [10], in [12], in [18] and in [15] was “inactive” in each case. The Potency result in test [16] is “inactive”. The outcome in test [11], in [17] and in test [14] was inactive. For the same compound, the Potency in test [13] was 59.6 nM (active).
`C=COCC1CCC(CO)CC1` (stereo not given): the Potency result in test [1], in test [2], in test [3], in test [5], in test [6] and in [19] was “inactive” in each case. Further, the Potency result in test [7], in test [8], in test [9], in [10], in [12] and in test [13] was “inactive” throughout. Further, the Potency entry in [15] and in test [16] was “inactive” in each case. The result in test [11], in test [17] and in [14] was inactive.
Turning to `C=CCOCC(CC)(CO)COCC=C`, the Potency entry in test [1], in [2], in test [3], in test [4], in test [5] and in [6] was “inactive” throughout. The Potency entry in test [9], in test [10], in [12], in test [13], in [15] and in test [16] was “inactive” in each case. Moreover, the outcome in [11] and in test [14] was inactive.
As to `Cc1ccc(=O)n(-c2ccccc2)c1`, the Potency result in test [1], in test [2], in test [3], in test [5], in test [6] and in [19] was “inactive” in each case. The Potency result in test [7], in test [8], in [9], in test [10], in test [12] and in test [18] was “inactive” each time. Besides, the Potency entry in test [13], in test [15] and in test [16] was “inactive” in each case. The result in test [11], in [17] and in test [14] was inactive.
Consider `O=c1[nH]c(=O)n([C@H]2C[C@H](O)[C@@H](CO)O2)cc1I`, for which the Potency result in test [1], in test [2], in test [3], in test [5], in [6] and in test [19] was “inactive” throughout. For the same compound, the Potency entry in test [7], in [8], in test [9], in test [10], in test [12] and in test [13] was “inactive” each time. Further, the Potency entry in test [15] and in test [16] was “inactive” in each case. Also, the outcome in test [11] and in [14] was inactive.
With `CN1CCC(=C2c3ccccc3CC(=O)c3sccc32)CC1`, the Potency result in test [2], in test [3], in [4], in test [5], in [6] and in test [19] was “inactive” in each case. Further, the Potency entry in test [7], in [8], in test [9], in test [10], in [12] and in test [13] was “inactive” each time. Also, the Potency entry in test [15] and in [16] was “inactive” each time. Moreover, the result in test [11], in test [17] and in test [14] was inactive.
